# Records with an inconclusive call do not appear. The source made the active and inactive calls. The calls were made as follows: active = hit-call score of the fitted dose curve at least 0.9, where 1 is the maximum; inconclusive = response in the unintended direction; inactive = score below 0.9.
# Tests used:
# [1] = molecular target: chimpanzee Androgen Receptor (AR), AR (gene 747460) (UniProt O97775); experiment: NVS_NR_cAR: NovaScreen (NVS) Nuclear Receptor Binding Assay for chimpanzee Androgen Receptor (AR) (AID 2283346);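 also: radioligand displacement from AR measured by scintillation counting in a cell-free assay; a loss of bound radioligand signal versus DMSO counts as binding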
# Sequence of chimpanzee Androgen Receptor (AR), AR (gene 747460) (O97775 whole entry, looked up): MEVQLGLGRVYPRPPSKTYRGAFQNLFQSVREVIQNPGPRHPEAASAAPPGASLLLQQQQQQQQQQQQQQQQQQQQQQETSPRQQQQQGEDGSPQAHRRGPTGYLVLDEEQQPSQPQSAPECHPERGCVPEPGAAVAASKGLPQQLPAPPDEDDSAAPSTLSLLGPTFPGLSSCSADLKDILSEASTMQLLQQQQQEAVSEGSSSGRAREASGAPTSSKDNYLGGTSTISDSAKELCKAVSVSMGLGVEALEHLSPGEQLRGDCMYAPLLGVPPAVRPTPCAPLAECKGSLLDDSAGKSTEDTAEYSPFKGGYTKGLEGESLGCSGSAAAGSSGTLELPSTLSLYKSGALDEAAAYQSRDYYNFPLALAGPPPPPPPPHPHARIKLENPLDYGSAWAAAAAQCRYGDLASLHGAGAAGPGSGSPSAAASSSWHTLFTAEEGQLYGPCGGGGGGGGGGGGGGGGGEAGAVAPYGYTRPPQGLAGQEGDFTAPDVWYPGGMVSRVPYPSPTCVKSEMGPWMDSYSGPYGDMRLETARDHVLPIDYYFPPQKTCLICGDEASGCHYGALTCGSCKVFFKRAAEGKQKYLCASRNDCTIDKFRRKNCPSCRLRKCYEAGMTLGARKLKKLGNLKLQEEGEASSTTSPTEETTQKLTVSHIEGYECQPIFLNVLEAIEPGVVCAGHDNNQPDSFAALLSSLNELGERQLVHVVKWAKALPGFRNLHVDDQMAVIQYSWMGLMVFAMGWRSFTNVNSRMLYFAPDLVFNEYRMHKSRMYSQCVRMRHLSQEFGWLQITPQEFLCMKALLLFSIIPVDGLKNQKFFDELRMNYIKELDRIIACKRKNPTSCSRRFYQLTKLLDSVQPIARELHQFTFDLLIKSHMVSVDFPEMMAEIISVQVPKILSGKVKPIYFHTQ
# Outline: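 Radioligand binding to chimpanzee AR expressed in Sf9/Sf21 cells, cell-free, measured 72 h after dosing by lysate-based scintillation counting. Loss of signal vs DMSO; initial duplicate screen at 25 uM, actives retested in concentration series.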
# [2] = molecular target: Androgen Receptor/SRC-1 Co-activator, AR (gene 367) (UniProt P10275); experiment: OT_AR_ARSRC1_0480: Odyssey Thera (OT) 8-hour HEK293T Protein-Complementation Assay for Androgen Receptor/SRC-1 Co-activator (AID 2283354);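 also: hits raise the complementation signal above DMSO so AC50 marks enhancers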
# Sequence of Androgen Receptor/SRC-1 Co-activator, AR (gene 367) (P10275 whole entry, looked up, the tested form may be a part): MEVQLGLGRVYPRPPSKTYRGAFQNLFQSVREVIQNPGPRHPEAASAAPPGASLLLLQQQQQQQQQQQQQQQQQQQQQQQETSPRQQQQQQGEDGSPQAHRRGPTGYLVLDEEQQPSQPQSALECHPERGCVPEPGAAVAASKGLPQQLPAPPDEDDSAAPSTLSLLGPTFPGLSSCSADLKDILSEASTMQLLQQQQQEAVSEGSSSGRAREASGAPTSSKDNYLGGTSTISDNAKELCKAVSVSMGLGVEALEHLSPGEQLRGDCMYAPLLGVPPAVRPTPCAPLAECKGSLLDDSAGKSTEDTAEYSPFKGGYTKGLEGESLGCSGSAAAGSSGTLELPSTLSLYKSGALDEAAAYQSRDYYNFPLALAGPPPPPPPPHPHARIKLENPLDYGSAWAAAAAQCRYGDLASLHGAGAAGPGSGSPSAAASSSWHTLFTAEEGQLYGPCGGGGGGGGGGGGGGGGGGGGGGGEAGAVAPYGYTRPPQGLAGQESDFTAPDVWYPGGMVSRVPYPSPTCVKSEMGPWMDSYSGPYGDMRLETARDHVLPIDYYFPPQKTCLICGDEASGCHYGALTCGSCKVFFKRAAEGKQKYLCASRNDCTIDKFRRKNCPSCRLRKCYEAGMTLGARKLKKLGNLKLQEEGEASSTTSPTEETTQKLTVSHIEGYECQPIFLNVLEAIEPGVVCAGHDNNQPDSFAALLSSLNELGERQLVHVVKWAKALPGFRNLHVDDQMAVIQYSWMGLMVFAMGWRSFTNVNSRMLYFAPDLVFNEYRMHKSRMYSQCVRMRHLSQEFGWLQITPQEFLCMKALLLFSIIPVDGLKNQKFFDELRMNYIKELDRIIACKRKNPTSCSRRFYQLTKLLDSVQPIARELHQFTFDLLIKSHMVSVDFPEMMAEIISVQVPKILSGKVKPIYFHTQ
# Outline: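 HEK293T cells stably expressing AR and SRC-1 fused to Venus YFP fragments, imaged 8 h after dosing. Complementation fluorescence scored as nuclear/cytoplasmic ratio at 488 nm in at least 400 cells per image; gain fitted versus DMSO.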
# [3] = molecular target: Estrogen receptor beta (Homo sapiens) (UniProt Q92731); experiment: OT_ER_ERbERb_0480: Odyssey Thera (OT) 8-hour HEK293T Protein-Complementation Assay for Estrogen Receptor-beta/-beta Homodimer (AID 2283357);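 also: active means signal gain over DMSO baseline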
# Sequence of Estrogen receptor beta (Homo sapiens) (Q92731 whole entry, looked up, the tested form may be a part): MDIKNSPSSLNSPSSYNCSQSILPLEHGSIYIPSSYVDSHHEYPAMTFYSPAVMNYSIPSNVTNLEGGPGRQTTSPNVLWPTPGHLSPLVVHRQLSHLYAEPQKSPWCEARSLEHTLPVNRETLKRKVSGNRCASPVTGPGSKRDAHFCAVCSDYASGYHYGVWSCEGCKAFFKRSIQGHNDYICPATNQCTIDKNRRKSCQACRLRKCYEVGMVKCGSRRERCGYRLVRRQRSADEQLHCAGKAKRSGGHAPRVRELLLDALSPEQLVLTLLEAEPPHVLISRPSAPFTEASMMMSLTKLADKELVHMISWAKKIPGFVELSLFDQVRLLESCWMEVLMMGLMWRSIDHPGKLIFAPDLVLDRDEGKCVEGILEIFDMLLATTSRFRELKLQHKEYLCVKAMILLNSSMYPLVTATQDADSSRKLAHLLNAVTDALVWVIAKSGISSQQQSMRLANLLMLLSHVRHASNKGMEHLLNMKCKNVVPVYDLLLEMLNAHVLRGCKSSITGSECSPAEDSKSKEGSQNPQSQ
# Outline: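 Fluorescence intensity, nuclear for agonists and nuclear plus cytoplasmic for antagonists, was quantified by laser scanning cytometry versus vehicle after 8 h treatment. The cells were HEK293T stably carrying ER beta LBD fragment-complementation partners.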
# [4] = molecular target: human Peroxisome Proliferator-activated Receptor alpha (PPARa), PPARA (gene 5465) (UniProt Q07869); experiment: NVS_NR_hPPARa: NovaScreen (NVS) Nuclear Receptor Binding Assay for human Peroxisome Proliferator-activated Receptor alpha (PPARa) (AID 2283359);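 also: activity means loss of TR-FRET signal versus DMSO baseline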
# Outline: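 Cell-free TR-FRET binding assay with extracted PPARα protein, read 1 h after dosing. Primary screen in duplicate at 25 uM, with actives retested in concentration series. Loss of signal versus DMSO.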
# [5] = molecular target: Retinoic acid receptor alpha (Homo sapiens) (UniProt P10276); experiment: NVS_NR_hRARa_Agonist: NovaScreen (NVS) Nuclear Receptor Binding Assay for human Retinoic Acid Alpha Receptor Agonism (RAR) (AID 2283361)
# Outline: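 Cell-free TR-FRET binding readout with extracted receptor protein, read 2 hours after dosing; gain-of-signal fitted relative to DMSO. Screened in duplicate at 25 uM, actives then run in concentration-response.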
# [6] = molecular target: bovine Estrogen Receptor (ER), ESR1 (gene 407238) (UniProt P49884); experiment: NVS_NR_bER: NovaScreen (NVS) Nuclear Receptor Binding Assay for bovine Estrogen Receptor (ER) (AID 2283345);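 also: actives lower the bound radioligand count which means they displace the ER ligand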
# Outline: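 Scintillation counting of displaced radioligand gave the readout; bovine uterine membrane extract supplied the receptor. Measured 18 h post-dose, normalized to DMSO baseline. Single 25 uM duplicate screen preceded concentration-response follow-up.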
# [7] = molecular target: Estrogen receptor (Homo sapiens) (UniProt P03372); experiment: NVS_NR_hER: NovaScreen (NVS) Nuclear Receptor Binding Assay for human Estrogen Receptor (ER) (AID 2283348)
# Sequence of Estrogen receptor (Homo sapiens) (P03372 whole entry, looked up, the tested form may be a part): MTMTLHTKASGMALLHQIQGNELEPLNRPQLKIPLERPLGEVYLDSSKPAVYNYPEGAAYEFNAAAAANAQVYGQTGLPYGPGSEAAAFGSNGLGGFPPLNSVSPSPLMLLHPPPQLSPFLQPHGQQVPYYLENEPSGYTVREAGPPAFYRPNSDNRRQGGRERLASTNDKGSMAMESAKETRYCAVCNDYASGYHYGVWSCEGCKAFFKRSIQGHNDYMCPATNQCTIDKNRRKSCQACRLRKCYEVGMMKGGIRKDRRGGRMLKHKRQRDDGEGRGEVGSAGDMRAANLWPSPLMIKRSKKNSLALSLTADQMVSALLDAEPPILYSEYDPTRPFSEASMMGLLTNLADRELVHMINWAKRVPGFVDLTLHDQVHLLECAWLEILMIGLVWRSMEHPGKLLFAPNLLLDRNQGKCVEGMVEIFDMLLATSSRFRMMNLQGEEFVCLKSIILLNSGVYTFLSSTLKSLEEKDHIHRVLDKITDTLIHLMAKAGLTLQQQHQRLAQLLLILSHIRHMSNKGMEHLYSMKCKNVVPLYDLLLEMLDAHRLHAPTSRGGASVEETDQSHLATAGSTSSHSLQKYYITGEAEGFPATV
# Outline: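 Radioligand competitive displacement binding to estrogen receptor from MCF7 extract, cell-free; 18 h after dosing, scintillation read-out. Primary screen in duplicate at 25 uM; actives followed up in concentration series; loss of signal vs DMSO.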
# [8] = molecular target: Estrogen receptor (Homo sapiens) (UniProt P03372); experiment: OT_ER_ERaERa_1440: Odyssey Thera (OT) 24-hour HEK293T Protein-Complementation Assay for Estrogen Receptor-alpha/-alpha Homodimer (AID 2283349);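 also: hits raise fluorescence above DMSO for agonists and antagonists alike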
# Outline: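 HEK293T cells stably expressing the human ER alpha ligand-binding domain (aa 310-547) as a homodimer PCA were dosed for 24 hours. Fluorescence intensity was read by laser scanning cytometry, and gain of signal was fitted relative to DMSO vehicle.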
# NCBI gene 100848466 = experiment: NVS_NR_bPR: NovaScreen (NVS) Nuclear Receptor Binding Assay for bovine Progextron Receptor (PR) (AID 2283343);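 also: actives lower bound radioligand signal below DMSO meaning displacement of the label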
# Outline: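 Bovine uterine membrane preparation; radioligand displacement read by scintillation counting 18 h after dosing. Primary screen single concentration, 25 uM, in duplicate; actives followed up in concentration series. Signal loss versus DMSO baseline.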
# [9] = molecular target: Estrogen receptor (Homo sapiens) (UniProt P03372); experiment: OT_ER_ERaERa_0480: Odyssey Thera (OT) 8-hour HEK293T Protein-Complementation Assay for Estrogen Receptor-alpha/-alpha Homodimer (AID 2283351);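 also: rise in fluorescence from reassembled reporter fragments on ERα LBD homodimer in nucleus or whole cell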
# Outline: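 HEK293T, stable ERα LBD (aa 310-547) PCA homodimer; 8 h compound exposure; fluorescence intensity, laser scanning cytometer; positive fitting direction, DMSO baseline.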
# [10] = molecular target: T1, Estrogen receptor (Homo sapiens) + Estrogen receptor beta (Homo sapiens) (UniProt P03372+Q92731); experiment: OT_ER_ERaERb_0480: Odyssey Thera (OT) 8-hour HEK293T Protein-Complementation Assay for Estrogen Receptor-alpha/-beta Heterodimer (AID 2283352)
# T1 sequence (P03372 whole entry, looked up): as the sequence (P03372 whole entry, looked up, the tested form may be a part) above
# T1 sequence (Q92731 whole entry, looked up): as the sequence (Q92731 whole entry, looked up, the tested form may be a part) above
# Outline: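 Compound added to HEK293T cells carrying split-reporter-tagged ER-alpha and ER-beta LBDs, incubated 8 hours, then imaged by laser scanning cytometer. Signal rise in nucleus, or nucleus and cytoplasm, over vehicle was fitted in the positive direction.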
# [11] = molecular target: rat Mineralocorticoid Receptor (MR), Nr3c2 (gene 25672) (UniProt P22199); experiment: NVS_NR_rMR: NovaScreen (NVS) Nuclear Receptor Binding Assay for rat Mineralocorticoid Receptor (MR) (AID 2283355)
# Outline: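 Cell-free radioligand binding to mineralocorticoid receptor from adrenalectomized rat brain supernatant, scintillation counting after 24 h. Primary screen in duplicate at 25 uM; actives retested in concentration series. Loss of specific binding versus DMSO.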
# [12] = molecular target: T1, Estrogen receptor (Homo sapiens) + Estrogen receptor beta (Homo sapiens); experiment: OT_ER_ERaERb_1440: Odyssey Thera (OT) 24-hour HEK293T Protein-Complementation Assay for Estrogen Receptor-alpha/-beta Homodimer (AID 2283356);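 also: heteromer of ER alpha and ER beta binding domains; hits raise reporter fluorescence and both agonists and antagonists give an increase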
# Outline: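 Stable HEK293T PCA line, ERα LBD 310-547 + ERβ LBD 263-489 fused to reporter fragments; 24 h treatment; fluorescence read by laser scanning cytometry; positive fitting direction relative to DMSO.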
# PGR (gene 5241) = PGR (gene 5241) (UniProt P06401); experiment: NVS_NR_hPR: NovaScreen (NVS) Nuclear Receptor Binding Assay for human Progestron Receptor (PR) (AID 2283360);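 also: active means loss of bound radioligand signal versus DMSO baseline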
# Sequence of PGR (gene 5241) (P06401 whole entry, looked up): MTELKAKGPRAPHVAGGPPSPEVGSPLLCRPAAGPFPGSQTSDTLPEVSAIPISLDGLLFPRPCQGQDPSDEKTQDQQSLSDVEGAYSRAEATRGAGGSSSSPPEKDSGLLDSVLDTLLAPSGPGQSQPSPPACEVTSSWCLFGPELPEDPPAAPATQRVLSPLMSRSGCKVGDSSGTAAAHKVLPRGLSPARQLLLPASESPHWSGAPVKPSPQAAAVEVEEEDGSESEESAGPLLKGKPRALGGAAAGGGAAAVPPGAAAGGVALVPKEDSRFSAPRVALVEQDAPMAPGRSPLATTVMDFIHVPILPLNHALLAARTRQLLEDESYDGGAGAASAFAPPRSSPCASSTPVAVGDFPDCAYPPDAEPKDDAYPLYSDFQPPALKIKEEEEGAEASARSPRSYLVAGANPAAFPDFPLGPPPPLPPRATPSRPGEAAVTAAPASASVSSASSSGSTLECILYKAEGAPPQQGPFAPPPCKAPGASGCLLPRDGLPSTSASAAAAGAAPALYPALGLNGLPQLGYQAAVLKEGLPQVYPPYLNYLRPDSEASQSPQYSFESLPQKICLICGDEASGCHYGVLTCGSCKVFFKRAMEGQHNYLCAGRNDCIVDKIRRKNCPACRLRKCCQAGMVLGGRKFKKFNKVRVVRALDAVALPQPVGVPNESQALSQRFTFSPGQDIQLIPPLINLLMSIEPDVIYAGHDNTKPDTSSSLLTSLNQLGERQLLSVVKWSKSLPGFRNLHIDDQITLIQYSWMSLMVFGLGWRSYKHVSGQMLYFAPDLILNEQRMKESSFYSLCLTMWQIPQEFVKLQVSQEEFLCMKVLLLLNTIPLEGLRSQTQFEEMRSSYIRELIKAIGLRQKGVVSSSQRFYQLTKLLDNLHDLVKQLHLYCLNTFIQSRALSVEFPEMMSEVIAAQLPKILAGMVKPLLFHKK
# Outline: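 T47D lysate; tritiated or iodinated radioligand; scintillation count at 18 h. DMSO = negative control/baseline. Primary: 25 uM, duplicate. Secondary: concentration series for actives.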
# [13] = molecular target: Bile acid receptor (Homo sapiens) (UniProt Q96RI1); experiment: NVS_NR_hFXR_Antagonist: NovaScreen (NVS) Nuclear Receptor Binding Assay for human Farnesoid X Receptor Antagonism (FXR) (AID 2283350)
# Outline: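 Cell-free TR-FRET ligand-binding read-out on human FXR (NR1H4) in antagonist mode, measured 1 h after dosing. Primary screen in duplicate at 25 uM, actives retested in concentration series; signal loss scored versus DMSO.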
# [14] = molecular target: rat Glycine Receptor, Strychnine-sensitive (GlyRStrySens), Glra1 (gene 25674) (UniProt P07727); experiment: NVS_LGIC_rGlyRStrySens: NovaScreen (NVS) Ligand-Gated Ion Channel Assay for rat Glycine Receptor, Strychnine-sensitive (GlyRStrySens) (AID 2283341)
# Outline: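 Radioligand displacement on rat spinal cord membranes, 1 hr, filter scintillation read-out. Single-concentration duplicate screen at 25 uM; chemicals meeting threshold (e.g., 30% inhibition) rerun in concentration-response up to 50 uM. Loss of binding fitted versus DMSO.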
# [15] = molecular target: rat Glutamate, MK-801 Agonist Site (GluNMDA_MK801), Grin1 (gene 24408) (UniProt P35439); experiment: NVS_LGIC_rGluNMDA_MK801_Agonist: NovaScreen (NVS) Ligand-Gated Ion Channel Assay for rat Glutamate, MK-801 Agonist Site (GluNMDA_MK801) (AID 2283340)
# Outline: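 Radioligand binding at MK-801 site in rat forebrain membranes, 1.5 h incubation, filter-based scintillation counting. Initially 25 uM in duplicate; actives then run in concentration-response up to 50 uM, fitted for gain of signal versus DMSO.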
# [16] = molecular target: human Constitutive Androstane Receptor (CAR), NR1I3 (gene 9970) (UniProt Q14994); experiment: NVS_NR_hCAR_Antagonist: NovaScreen (NVS) Nuclear Receptor Binding Assay for human Constitutive Androstane Receptor Antagonism (CAR) (AID 2283344)
# Outline: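 Cell-free TR-FRET binding read 1 h after dosing, antagonist mode; loss of signal versus DMSO baseline. Primary screen in duplicate at a single 25 uM; actives retested in concentration series.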
smiles,measurement,setting,value
CCOc1cccc(-n2cc(C(=O)N3CCN(c4cc(C(=O)O)c5ccccc5c4)CC3)nc2-c2ccc(C)cc2)c1,AC50,[1],20.4 µM (active)
same,outcome,[2],inactive
same,outcome,[3],inactive
same,outcome,[4],inactive
same,AC50,[5],16.2 µM (active)
Nc1ccc(Nc2ccccc2)cc1,outcome,[6],inactive
same,outcome,[7],inactive
same,outcome,[8],inactive
same,AC50,[4],46.3 µM (active)
O=P(OC(CCl)CCl)(OC(CCl)CCl)OC(CCl)CCl,AC50,NCBI gene 100848466,8.22 µM (active)
same,AC50,[1],13.3 µM (active)
same,outcome,[7],inactive
same,outcome,[8],inactive
same,outcome,[9],inactive
same,outcome,[10],inactive
same,outcome,[11],inactive
same,outcome,[12],inactive
same,outcome,[3],inactive
same,AC50,PGR (gene 5241),5.78 µM (active)
CNS(=O)(=O)c1cc(C(=O)N2CCC(CCN3C4CCC3CC(n3c(C)nc5ccccc53)C4)(c3cccc(F)c3)CC2)c(Cl)cc1F (centres undefined),AC50,[1],11.3 µM (active)
same,AC50,[13],8.21 µM (active)
same,AC50,[2],32 µM (active)
same,outcome,[3],inactive
same,outcome,[4],inactive
COc1ccc(-n2nc(C(F)F)cc2-c2ccc(S(C)=O)cc2)cc1 (centres undefined),outcome,[14],inactive
same,outcome,[8],inactive
same,outcome,[9],inactive
CC(C)=CCC/C(C)=C/CO,outcome,[1],inactive
CC/C(=C\C(=N/O)C(N)=O)C(C)[N+](=O)[O-] (centres undefined),outcome,[14],inactive
same,outcome,[6],inactive
same,outcome,[8],inactive
same,outcome,[9],inactive
same,outcome,[12],inactive
same,outcome,[3],inactive
COc1ccc2sc(C(=O)Nc3nnn[nH]3)c(OC(C)C)c2c1,outcome,[1],inactive
same,outcome,[7],inactive
same,outcome,[8],inactive
same,outcome,[9],inactive
same,outcome,[10],inactive
same,outcome,[12],inactive
same,outcome,[3],inactive
O=C(O)c1cc(N=Nc2ccc(S(=O)(=O)Nc3ccccn3)cc2)ccc1O,AC50,[1],5.35 µM (active)
same,outcome,[3],inactive
same,AC50,PGR (gene 5241),36.5 µM (active)
O=c1[nH]c2ccc(S(=O)CCN3CCC(Cc4ccc(F)cc4)CC3)cc2o1 (centres undefined),outcome,[15],inactive
same,outcome,[8],inactive
same,outcome,[9],inactive
same,outcome,[12],inactive
same,outcome,PGR (gene 5241),inactive
CC(C)=CCC/C(C)=C\CO,outcome,[16],inactive
same,outcome,[1],inactive
same,outcome,[13],inactive
Oc1ccc2c(c1)-c1ccccc1C2,AC50,NCBI gene 100848466,25 µM (active)
same,AC50,[1],8.77 µM (active)
same,AC50,[2],50 µM (active)
same,outcome,[11],inactive
same,AC50,[3],12.7 µM (active)
same,outcome,[4],inactive
same,AC50,PGR (gene 5241),9.66 µM (active)

# Source: PubChem BioAssay (EPA / NIEHS)
